Experimental data from the supplement of paper PMC11732987, “Enantioselective OTUD7B fragment discovery through chemoproteomics screening and high-throughput optimisation” (Communications Chemistry, 2025).

Columns and labels:
Assay in all cases: log2 ratio of Biotin-Ahx-Ub-VS probe labelling (fragment/DMSO); higher = less target engagement (more negative = stronger competition), active = hit call of the paper (q ≤ 0.05, log2 ratio ≤ -1)
Conditions in all cases: compound concentration: 200 uM; treatment time: 3 h
USP42 = molecular target: T1, USP42 (UniProt Q9H9J4)
T1 sequence (whole entry): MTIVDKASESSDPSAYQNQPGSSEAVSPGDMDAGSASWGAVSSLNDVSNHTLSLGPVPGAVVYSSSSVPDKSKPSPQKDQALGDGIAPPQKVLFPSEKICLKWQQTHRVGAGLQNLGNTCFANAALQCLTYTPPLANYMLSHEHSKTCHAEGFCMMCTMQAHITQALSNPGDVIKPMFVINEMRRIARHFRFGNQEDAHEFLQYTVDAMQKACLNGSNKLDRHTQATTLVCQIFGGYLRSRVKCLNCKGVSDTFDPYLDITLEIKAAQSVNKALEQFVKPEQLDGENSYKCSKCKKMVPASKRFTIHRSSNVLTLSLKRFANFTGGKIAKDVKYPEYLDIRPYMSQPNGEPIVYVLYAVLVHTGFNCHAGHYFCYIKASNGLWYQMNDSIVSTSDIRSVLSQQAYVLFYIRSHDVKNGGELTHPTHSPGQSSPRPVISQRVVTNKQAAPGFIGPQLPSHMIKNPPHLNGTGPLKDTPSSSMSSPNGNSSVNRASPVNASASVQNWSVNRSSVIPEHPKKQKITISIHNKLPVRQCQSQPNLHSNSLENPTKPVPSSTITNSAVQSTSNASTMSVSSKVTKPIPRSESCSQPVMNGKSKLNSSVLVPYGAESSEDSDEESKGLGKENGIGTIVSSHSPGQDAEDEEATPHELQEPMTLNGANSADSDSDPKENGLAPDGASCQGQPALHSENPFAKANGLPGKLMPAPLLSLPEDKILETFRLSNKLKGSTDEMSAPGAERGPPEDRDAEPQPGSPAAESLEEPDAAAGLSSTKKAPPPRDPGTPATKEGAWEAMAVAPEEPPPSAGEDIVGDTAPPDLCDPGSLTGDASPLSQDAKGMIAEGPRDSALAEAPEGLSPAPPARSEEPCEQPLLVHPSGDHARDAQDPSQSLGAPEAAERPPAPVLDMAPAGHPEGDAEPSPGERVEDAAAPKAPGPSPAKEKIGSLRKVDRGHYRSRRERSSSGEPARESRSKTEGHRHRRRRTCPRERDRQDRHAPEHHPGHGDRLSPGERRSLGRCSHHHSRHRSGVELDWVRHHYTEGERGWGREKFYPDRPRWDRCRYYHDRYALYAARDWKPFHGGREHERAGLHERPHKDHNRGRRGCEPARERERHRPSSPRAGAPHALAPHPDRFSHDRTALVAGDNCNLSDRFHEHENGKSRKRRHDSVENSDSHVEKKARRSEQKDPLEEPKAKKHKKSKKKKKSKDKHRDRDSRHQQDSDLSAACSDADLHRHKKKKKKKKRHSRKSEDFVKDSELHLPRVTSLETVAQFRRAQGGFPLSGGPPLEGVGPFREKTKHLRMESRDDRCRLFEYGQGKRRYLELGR
Method in brief: (§1)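 Labelled DUBs from HEK293T lysate were NeutrAvidin-enriched, digested with LysC and trypsin, and run by diaPASEF LC-MS/MS. Before that, each 495 µg sample in Tris/CHAPS/IGEPAL buffer with protease inhibitors was treated in triplicate with fragment at 200 µM or vehicle for 3 h, then with Biotin-Ahx-Ub-VS at 0.5 µM final for 1 h. Values are average log2 ratios of fragment over vehicle by unpaired t-test, based on global-median-normalised Spectronaut label-free quantities from proteins with ≥2 unique peptides.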

USP46 = USP46 (UniProt P62068)
Method in brief: as §1

USP47 = molecular target: T2, USP47 (UniProt Q96K76)
T2 sequence (whole entry): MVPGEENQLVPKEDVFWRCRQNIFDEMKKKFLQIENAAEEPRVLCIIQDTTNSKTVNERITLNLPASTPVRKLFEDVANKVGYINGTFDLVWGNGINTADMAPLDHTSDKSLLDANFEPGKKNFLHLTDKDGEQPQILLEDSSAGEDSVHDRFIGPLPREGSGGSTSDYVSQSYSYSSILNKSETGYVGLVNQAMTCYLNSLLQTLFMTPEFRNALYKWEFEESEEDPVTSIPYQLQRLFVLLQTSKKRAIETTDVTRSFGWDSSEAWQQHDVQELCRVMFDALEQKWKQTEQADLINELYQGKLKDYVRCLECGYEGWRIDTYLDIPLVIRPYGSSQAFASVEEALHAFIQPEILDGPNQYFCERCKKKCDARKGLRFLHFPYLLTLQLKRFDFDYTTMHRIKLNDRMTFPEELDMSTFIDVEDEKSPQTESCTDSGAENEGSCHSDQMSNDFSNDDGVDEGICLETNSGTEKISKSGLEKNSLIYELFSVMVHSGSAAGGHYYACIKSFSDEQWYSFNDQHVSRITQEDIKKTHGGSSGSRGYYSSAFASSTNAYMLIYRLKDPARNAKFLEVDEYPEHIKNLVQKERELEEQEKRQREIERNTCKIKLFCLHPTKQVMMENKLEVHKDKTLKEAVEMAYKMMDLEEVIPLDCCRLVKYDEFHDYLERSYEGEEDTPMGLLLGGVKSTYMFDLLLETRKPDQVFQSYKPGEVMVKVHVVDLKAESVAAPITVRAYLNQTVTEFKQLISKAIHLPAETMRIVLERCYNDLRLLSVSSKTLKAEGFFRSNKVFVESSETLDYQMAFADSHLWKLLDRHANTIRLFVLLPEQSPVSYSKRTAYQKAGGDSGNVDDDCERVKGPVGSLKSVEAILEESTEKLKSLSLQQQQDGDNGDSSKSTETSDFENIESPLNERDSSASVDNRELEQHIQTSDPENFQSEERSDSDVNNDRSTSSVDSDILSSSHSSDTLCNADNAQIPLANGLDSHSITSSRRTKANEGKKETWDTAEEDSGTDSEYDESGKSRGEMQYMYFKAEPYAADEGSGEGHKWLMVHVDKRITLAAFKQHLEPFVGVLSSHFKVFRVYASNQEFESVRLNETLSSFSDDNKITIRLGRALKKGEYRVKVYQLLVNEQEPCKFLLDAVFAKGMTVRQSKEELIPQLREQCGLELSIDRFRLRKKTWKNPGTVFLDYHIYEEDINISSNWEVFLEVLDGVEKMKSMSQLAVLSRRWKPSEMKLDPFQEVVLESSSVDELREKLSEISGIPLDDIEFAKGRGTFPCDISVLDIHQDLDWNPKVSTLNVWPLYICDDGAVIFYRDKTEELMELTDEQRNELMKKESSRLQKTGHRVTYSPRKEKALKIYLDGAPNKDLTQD
Method in brief: as §1

USP48 = molecular target: T3, USP48 (UniProt Q86UV5)
T3 sequence (whole entry): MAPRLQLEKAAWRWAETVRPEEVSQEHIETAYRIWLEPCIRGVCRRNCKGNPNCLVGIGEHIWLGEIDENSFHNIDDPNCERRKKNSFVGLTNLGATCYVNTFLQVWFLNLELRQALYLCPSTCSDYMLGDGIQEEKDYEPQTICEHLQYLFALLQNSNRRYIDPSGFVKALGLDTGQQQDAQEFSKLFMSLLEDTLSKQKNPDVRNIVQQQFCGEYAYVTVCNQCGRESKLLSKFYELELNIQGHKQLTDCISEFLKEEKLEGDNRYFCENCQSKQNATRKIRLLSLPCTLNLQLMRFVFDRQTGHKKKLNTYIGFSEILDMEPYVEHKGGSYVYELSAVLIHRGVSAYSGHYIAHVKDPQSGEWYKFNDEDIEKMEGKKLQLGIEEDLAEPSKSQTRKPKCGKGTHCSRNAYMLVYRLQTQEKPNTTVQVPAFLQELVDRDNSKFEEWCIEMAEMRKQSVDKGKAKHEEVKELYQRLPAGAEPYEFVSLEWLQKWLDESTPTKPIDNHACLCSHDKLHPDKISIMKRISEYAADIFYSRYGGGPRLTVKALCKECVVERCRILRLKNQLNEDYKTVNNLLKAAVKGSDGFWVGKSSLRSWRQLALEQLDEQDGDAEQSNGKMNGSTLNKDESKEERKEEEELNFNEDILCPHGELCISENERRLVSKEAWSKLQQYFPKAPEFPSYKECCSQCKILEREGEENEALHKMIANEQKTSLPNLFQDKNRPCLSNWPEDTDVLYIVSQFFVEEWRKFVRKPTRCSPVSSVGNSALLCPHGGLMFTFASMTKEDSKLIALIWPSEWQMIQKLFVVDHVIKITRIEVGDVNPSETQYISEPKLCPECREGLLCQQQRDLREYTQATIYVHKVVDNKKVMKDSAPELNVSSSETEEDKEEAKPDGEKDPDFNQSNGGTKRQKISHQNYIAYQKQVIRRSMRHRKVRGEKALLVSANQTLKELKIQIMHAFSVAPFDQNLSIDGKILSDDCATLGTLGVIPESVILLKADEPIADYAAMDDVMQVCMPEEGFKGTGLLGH
Method in brief: as §1

USP5 = molecular target: T4, USP5 (UniProt P45974)
T4 sequence (whole entry): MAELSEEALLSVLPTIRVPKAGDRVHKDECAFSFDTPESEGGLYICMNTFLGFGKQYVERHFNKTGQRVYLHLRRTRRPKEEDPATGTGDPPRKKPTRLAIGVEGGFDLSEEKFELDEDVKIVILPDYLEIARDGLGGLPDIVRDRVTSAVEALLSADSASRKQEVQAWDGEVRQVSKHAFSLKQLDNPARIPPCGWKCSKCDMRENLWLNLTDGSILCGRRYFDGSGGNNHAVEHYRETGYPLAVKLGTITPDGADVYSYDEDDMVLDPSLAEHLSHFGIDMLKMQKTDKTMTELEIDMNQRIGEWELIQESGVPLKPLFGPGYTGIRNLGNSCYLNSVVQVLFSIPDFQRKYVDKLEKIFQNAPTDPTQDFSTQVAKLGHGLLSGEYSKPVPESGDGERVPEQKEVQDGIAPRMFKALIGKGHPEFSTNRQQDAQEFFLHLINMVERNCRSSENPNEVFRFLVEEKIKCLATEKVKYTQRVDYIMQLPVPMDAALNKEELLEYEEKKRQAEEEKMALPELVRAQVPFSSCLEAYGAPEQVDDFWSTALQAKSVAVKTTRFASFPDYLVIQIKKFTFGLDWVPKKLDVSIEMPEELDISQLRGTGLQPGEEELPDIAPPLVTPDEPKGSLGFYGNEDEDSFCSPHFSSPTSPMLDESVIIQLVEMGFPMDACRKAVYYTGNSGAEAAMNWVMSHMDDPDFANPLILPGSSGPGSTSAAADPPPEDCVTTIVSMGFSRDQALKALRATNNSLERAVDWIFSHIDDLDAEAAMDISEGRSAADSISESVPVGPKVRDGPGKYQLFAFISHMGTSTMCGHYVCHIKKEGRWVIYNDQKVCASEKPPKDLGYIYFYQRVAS
Method in brief: as §1

USP54 = USP54 (UniProt Q70EL1)
Method in brief: as §1

USP7 = USP7 (UniProt Q93009)
Method in brief: as §1

USP8 = molecular target: T5, USP8 (UniProt P40818)
T5 sequence (whole entry): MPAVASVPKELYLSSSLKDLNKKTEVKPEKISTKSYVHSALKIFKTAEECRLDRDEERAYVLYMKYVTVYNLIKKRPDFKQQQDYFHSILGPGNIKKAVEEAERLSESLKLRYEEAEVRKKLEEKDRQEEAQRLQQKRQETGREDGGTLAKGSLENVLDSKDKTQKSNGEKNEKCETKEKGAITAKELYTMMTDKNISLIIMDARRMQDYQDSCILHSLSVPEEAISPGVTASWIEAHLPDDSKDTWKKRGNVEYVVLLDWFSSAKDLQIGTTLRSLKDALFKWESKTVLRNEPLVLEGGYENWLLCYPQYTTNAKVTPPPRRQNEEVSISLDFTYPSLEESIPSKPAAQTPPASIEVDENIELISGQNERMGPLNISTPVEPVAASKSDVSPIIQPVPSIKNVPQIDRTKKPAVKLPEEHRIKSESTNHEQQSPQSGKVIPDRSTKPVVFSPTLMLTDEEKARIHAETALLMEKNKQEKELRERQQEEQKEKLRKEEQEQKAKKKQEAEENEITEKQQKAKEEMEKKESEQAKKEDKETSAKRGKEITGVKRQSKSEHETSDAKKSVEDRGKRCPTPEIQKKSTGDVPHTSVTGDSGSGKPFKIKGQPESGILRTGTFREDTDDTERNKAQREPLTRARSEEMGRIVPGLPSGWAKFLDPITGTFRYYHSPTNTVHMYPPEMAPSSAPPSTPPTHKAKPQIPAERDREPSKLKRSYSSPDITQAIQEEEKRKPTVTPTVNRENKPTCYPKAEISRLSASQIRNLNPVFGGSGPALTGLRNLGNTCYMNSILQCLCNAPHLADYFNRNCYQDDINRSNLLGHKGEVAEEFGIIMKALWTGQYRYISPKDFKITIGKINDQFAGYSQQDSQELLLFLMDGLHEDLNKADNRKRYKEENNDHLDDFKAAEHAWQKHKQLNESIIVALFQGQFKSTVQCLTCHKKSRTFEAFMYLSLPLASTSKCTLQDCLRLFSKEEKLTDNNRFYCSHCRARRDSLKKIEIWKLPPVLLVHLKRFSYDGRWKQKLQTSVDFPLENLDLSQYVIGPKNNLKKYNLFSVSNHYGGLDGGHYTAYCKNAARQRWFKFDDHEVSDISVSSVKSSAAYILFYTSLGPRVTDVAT
Method in brief: as §1

USP9X = USP9X (UniProt Q93008)
Method in brief: as §1

UniProt O00487 = molecular target: UniProt O00487
Method in brief: as §1

Measured: log2 ratio of Biotin-Ahx-Ub-VS probe labelling

USP46, sequence (P62068 whole entry): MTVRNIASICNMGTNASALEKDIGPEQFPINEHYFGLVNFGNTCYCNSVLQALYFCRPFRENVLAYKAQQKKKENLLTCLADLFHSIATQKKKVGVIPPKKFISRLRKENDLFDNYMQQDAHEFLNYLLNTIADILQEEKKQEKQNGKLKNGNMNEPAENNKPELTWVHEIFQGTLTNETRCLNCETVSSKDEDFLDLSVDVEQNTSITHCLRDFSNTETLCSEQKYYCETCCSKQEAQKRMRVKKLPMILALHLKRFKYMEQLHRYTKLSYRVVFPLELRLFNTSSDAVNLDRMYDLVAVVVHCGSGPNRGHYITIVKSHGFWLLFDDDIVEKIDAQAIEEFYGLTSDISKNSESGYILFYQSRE
USP9X, sequence (Q93008 whole entry): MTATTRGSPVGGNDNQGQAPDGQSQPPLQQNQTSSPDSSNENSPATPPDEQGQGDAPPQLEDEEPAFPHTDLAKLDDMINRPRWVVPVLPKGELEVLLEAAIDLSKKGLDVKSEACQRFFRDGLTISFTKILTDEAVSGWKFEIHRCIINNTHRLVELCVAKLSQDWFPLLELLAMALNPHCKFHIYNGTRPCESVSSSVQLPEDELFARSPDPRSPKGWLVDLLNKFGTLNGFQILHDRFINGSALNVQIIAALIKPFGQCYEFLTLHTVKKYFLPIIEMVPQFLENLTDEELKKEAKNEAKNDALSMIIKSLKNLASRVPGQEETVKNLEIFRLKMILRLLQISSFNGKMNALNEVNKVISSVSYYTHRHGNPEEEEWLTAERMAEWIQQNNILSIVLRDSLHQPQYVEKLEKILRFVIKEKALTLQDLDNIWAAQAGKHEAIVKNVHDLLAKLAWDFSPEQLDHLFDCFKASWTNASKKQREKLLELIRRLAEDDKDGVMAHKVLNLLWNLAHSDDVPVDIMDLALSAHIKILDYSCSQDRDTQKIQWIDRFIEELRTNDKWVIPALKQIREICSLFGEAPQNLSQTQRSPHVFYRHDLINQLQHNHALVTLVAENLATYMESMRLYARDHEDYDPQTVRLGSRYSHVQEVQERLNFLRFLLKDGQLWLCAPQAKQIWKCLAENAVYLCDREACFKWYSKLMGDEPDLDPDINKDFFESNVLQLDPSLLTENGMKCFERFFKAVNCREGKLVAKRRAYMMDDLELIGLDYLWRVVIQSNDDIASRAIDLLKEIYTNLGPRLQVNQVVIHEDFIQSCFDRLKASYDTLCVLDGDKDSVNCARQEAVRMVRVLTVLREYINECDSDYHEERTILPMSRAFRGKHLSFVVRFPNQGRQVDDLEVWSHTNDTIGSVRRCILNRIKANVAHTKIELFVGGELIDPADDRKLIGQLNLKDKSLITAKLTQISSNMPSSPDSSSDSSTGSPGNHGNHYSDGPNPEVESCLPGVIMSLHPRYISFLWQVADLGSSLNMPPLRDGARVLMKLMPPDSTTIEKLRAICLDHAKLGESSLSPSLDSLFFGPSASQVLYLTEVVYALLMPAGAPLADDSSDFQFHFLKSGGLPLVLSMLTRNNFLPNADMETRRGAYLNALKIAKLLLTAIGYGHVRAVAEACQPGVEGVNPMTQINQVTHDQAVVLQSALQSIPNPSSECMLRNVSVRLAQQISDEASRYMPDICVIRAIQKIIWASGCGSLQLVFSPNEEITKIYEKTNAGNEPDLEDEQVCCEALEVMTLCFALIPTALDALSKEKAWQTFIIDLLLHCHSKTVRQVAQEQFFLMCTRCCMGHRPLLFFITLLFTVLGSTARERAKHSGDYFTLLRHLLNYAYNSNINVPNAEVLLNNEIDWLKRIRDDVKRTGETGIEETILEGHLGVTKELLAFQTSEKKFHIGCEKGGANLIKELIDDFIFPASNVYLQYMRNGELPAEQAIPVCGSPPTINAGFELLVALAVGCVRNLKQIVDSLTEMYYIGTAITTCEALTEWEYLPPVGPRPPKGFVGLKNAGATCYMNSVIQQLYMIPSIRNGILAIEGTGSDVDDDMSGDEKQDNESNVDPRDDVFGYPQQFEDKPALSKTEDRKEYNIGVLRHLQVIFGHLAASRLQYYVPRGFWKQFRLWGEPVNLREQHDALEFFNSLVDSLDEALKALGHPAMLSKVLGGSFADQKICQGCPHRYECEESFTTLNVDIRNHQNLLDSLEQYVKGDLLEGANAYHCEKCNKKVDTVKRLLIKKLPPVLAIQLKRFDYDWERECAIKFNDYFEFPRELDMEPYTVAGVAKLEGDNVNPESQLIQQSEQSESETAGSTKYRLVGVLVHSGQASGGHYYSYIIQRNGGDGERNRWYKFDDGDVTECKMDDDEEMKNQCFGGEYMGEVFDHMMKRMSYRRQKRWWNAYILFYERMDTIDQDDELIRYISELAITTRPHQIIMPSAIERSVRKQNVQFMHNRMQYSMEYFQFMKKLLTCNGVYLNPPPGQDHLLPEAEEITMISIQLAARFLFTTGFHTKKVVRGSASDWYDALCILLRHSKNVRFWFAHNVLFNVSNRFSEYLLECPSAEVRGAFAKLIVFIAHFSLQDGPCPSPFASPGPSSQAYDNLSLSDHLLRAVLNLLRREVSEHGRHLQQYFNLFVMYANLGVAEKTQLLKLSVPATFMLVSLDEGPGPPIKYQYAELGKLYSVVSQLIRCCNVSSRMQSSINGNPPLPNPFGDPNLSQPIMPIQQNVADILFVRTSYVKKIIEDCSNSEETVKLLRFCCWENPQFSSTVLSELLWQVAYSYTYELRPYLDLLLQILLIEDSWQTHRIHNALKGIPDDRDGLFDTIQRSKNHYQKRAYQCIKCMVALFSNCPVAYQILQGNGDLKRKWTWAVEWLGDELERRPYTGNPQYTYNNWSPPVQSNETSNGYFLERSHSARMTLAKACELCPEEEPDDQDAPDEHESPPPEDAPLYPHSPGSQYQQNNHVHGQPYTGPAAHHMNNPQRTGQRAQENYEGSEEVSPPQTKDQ
UniProt O00487, sequence (O00487 whole entry): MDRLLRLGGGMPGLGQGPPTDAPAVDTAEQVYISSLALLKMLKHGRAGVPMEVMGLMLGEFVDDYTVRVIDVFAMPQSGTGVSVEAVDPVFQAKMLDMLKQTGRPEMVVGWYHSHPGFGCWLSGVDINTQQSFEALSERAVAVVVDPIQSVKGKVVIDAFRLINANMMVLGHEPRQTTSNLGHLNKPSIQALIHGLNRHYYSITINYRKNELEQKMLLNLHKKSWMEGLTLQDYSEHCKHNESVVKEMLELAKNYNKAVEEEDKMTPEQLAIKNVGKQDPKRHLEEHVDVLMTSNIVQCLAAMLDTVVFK
USP54, sequence (Q70EL1 whole entry): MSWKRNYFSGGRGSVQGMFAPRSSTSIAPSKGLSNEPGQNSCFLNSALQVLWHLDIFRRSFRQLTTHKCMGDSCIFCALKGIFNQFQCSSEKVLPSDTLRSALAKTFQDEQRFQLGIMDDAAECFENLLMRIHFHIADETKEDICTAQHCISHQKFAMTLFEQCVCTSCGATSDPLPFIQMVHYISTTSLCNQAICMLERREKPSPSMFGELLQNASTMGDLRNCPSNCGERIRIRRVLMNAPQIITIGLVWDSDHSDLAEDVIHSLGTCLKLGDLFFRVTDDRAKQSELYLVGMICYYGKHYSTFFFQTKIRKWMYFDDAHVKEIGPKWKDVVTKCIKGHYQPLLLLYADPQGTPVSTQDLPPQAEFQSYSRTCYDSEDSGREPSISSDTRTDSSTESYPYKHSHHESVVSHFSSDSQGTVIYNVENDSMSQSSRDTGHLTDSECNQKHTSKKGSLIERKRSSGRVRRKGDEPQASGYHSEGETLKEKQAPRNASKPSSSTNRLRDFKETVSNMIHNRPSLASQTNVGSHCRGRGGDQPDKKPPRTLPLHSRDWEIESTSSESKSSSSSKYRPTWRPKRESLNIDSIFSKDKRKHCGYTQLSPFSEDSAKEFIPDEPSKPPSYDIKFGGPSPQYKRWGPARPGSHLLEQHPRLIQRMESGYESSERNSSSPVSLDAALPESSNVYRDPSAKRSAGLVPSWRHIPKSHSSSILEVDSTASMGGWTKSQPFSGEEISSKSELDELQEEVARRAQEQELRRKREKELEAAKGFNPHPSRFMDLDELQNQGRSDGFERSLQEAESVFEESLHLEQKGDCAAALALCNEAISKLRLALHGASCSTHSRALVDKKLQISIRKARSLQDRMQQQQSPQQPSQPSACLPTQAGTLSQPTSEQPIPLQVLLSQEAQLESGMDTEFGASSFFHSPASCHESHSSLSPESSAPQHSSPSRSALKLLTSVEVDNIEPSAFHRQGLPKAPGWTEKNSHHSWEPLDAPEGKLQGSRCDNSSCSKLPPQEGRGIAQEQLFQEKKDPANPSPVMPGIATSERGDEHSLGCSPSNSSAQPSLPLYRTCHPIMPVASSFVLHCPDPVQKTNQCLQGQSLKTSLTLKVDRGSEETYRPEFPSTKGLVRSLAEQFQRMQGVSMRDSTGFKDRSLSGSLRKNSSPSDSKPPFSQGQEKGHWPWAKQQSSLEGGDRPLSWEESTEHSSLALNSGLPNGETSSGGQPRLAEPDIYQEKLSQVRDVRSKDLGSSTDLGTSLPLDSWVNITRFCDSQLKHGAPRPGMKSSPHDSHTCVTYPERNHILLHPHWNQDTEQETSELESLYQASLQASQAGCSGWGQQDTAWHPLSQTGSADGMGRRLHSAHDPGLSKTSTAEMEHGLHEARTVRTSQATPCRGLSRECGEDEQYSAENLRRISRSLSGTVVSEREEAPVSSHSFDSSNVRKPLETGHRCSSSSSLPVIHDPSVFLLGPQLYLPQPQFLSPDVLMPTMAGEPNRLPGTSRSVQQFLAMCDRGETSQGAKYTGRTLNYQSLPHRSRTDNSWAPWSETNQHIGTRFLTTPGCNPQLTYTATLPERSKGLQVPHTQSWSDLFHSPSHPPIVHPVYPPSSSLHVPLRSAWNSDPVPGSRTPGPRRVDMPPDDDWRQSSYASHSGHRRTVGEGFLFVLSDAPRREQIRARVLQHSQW

CCN(C(=O)CCl)C1CCS(=O)(=O)C1 (stereo not given)
inactive: USP42 0.372 | USP46 -0.128 | USP47 0.027 | USP48 -0.155 | USP5 0.158 | USP54 -0.012 | USP7 -0.288 | USP8 0.0171 | USP9X -0.112 | UniProt O00487 0.0162
